These results are taken from PubChem BioAssay (NCATS).

One assay relates to C33A. Description: Primary qHTS to identify gynecologic anti-cancer compounds using libraries of approved drugs and bioactive compounds (AID 1345084). Note: % is set by controls: 0 for no effect and ±100 for the full control effect; nearly all actives have a fitted effect of over 55% in size. To be noted: Gynecologic cancer cell panel viability, ATPlite luminescence, 48 h; series mostly up to 57.5 µM. A digest of the protocol: (§1)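 Luminescence from the ATPlite ATP-monitoring reagent indicates viable cell number; lower signal means cytotoxicity. Cells received compound 16 h after seeding and were exposed for 48 h across five concentrations.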

Another assay deals with CAOV3. The assay is described as above. The conditions noted are these: Gynecologic cancer cell panel viability, ATPlite luminescence, 48 h; series mostly up to 57.5 µM. A digest of the protocol: as §1
Background: Cellular ATP, detected with luciferase, serves as a proxy for viable cell number.

The next assay relates to CASKI. Described as above. To be noted: Gynecologic cancer cell panel viability, ATPlite luminescence, 48 h; series mostly up to 57.5 µM. A digest of the protocol:
as §1

The test system of a further assay is Es-2. Described as above. To be noted: Gynecologic cancer cell panel viability, ATPlite luminescence, 48 h; series mostly up to 57.5 µM. A digest of the protocol:
as §1

The next assay deals with HeLa. Described as above. The conditions noted are these: Gynecologic cancer cell panel viability, ATPlite luminescence, 48 h; series mostly up to 57.5 µM. A digest of the protocol: as §1
In another assay the test system is Hek293T. Described as above. The conditions noted are these: Gynecologic cancer cell panel viability, ATPlite luminescence, 48 h, control line for the selectivity index; series mostly up to 57.5 µM. A digest of the protocol: as §1
The next assay concerns JEG-3. Described as above. The conditions noted are these: Gynecologic cancer cell panel viability, ATPlite luminescence, 48 h; series mostly up to 57.5 µM. A digest of the protocol: as §1
The subject of another assay is OV90. The assay is described as above. To be noted: Gynecologic cancer cell panel viability, ATPlite luminescence, 48 h; series mostly up to 57.5 µM. A digest of the protocol:
as §1

In the next assay the test system is UISO. The assay can be described thus: qHTS assay to identify novel small-molecules to repurpose for Merkel cell carcinoma treatment (AID 1296009). Note: potency is the fitted concentration of half-maximal effect; nearly all actives have a fitted effect of over 60% in size. The conditions noted are these: MCC and control cell lines, CellTiter-Glo viability, 72 h. A digest of the protocol:
(§2)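 Dose-response viability screen; 72 hr exposure at 37 degree celsius; CellTiter-Glo added, 10 min room temperature, luminescence read; RLUs scaled between no-cell and DMSO wells.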
On the technique in general: In qHTS, concentration-response curves come from the screen itself.

The test system of another assay is WaGa. Described as above. To be noted: MCC and control cell lines, CellTiter-Glo viability, 72 h. A digest of the protocol: as §2

Molecules are shown by their SMILES. Records with an inconclusive call do not appear. Values without a mark were called inactive. Activity calls are given as the source filed them. Calls come from the whole dose curve; as a rule, active = well fitted curve in the direction sought with a large enough effect; inconclusive = small, poorly fitted or top-dose-only effect, or another doubt; inactive = no such curve, though single readings can be large; an effect the other way counts as inactive or inconclusive.

In the case of `CCN1C[C@]2(COC(=O)c3ccccc3N3C(=O)C[C@H](C)C3=O)CC[C@H](OC)[C@@]34[C@@H]5C[C@H]6[C@H](OC)[C@@H]5[C@](O)(C[C@@H]6OC)[C@](O)([C@@H](OC)[C@H]23)[C@@H]14`, the Potency result in the assay with C33A, in the assay on CAOV3, with CASKI, with Es-2, in the assay on HeLa and in the assay with Hek293T was “inactive” throughout. For the same compound, the Potency entry in the assay on JEG-3 and in the assay on OV90 was “inactive” each time.
In the case of `N#C[C@@H](O[C@@H]1O[C@H](CO[C@@H]2O[C@H](CO)[C@@H](O)[C@H](O)[C@H]2O)[C@@H](O)[C@H](O)[C@H]1O)c1ccccc1`, the Potency entry in the assay with C33A, in the assay on CAOV3, in the assay with CASKI, in the assay with Es-2, in the assay with HeLa and in the assay with Hek293T was “inactive” in each case. The Potency entry with JEG-3 and with OV90 was “inactive” in each case.
Consider `C=C1[C@@H]2CC[C@@]3(C)[C@H](c4ccoc4)OC(=O)C[C@]13O[C@H]1CC(=O)C(C)(C)[C@H](C(OC(C)=O)C(=O)OC)[C@]12C` (stereo partly specified), for which the Potency result in the assay with C33A, in the assay with CAOV3, in the assay on CASKI, with Es-2, with HeLa and with Hek293T was “inactive” throughout. For the same compound, the Potency result with JEG-3 and in the assay with OV90 was “inactive” in each case.
As for `CCCCCCn1c(=O)c(C(=O)Nc2ccc(C(=O)OCCC)cc2)c(O)c2ccccc21`, the activity change, negative = cytotoxicity in the assay on C33A is -0.0211% [at 11.6 µM]; in the assay with CAOV3 it was 20.9% [at 11.6 µM]; in the assay on CASKI, 4.2% [at 11.6 µM]; in the assay on Es-2 it was 9.25% [at 11.6 µM]; in the assay with HeLa, 18.5% [at 11.6 µM]; in the assay on Hek293T, 10.5% [at 11.6 µM]. Further, the values for the activity change, negative = cytotoxicity in the assay with JEG-3 and in the assay with OV90 were -0.73% [at 11.6 µM] and 9.17% [at 11.6 µM], respectively.
`CN1CCCC1CCOC(c1cc2nccc(C(=O)O)c2[nH]1)c1ccccc1Cl` (stereo unspecified): the Potency result in the assay with C33A, in the assay with CAOV3, with CASKI, in the assay with Es-2, with HeLa and with Hek293T was “inactive” in each case. Besides, the Potency entry in the assay with JEG-3 and in the assay on OV90 was “inactive” each time.
On to `C[CH2][Hg][S]c1ccccc1C(=O)O`, for which the Potency was 2990 nM (active) with UISO and 2660 nM (active) with WaGa.
As for `CC(C)=C1CC[C@]23CO[C@H](C2)[C@@](O)(C(=O)O)CCC13` (stereo partly specified), the Potency entry in the assay on C33A, in the assay with CAOV3, with CASKI, in the assay with Es-2, in the assay on HeLa and in the assay with Hek293T was “inactive” throughout. The Potency entry in the assay with JEG-3 and in the assay with OV90 was “inactive” throughout.
In the case of `Cc1cccc(NC(=O)N[C@@H]2N=C(c3ccccc3)c3ccccc3N(C)C2=O)c1`, the Potency result with C33A, in the assay on CAOV3, in the assay on CASKI, with Es-2, in the assay with HeLa and with Hek293T was “inactive” throughout. Further, the Potency result in the assay with JEG-3 and in the assay on OV90 was “inactive” throughout.
For the compound `CCC(C)(OC(C)=O)C(=O)O[C@H]1[C@H](OC(C)=O)C[C@@H]2[C@@](C)([C@@H]3C[C@H]4C=CO[C@H]4O3)[C@H](C)C[C@H](OC(C)=O)[C@@]2(COC(C)=O)[C@@]12CO2` (stereo partly specified), the Potency entry with C33A, in the assay on CAOV3, in the assay on CASKI, with Es-2, in the assay on HeLa and with Hek293T was “inactive” each time. Besides, the Potency entry in the assay on JEG-3 and in the assay on OV90 was “inactive” each time.
For the compound `COc1cc(C)[nH]c(=O)c1CNC(=O)c1c(C)n([C@H](C)C2CCOCC2)c2ccccc12`, the Potency result in the assay with C33A, in the assay on CAOV3, with CASKI, in the assay on Es-2, with HeLa and with Hek293T was “inactive” throughout. The Potency result in the assay on JEG-3 and in the assay with OV90 was “inactive” each time.
As for `CN(C(=O)Cc1ccccc1)C(CN1CCCC1)c1ccccc1` (stereo unspecified), the Potency result in the assay with C33A, in the assay on CAOV3, with CASKI, in the assay with Es-2, in the assay with HeLa and in the assay with Hek293T was “inactive” in each case. Besides, the Potency result in the assay on JEG-3 and with OV90 was “inactive” each time.
For the compound `CC1C/C=C/C(O)C(O)CC/C=C/c2cc(O)cc(O)c2C(=O)O1` (stereo unspecified), the Potency result in the assay with C33A, with CAOV3, with CASKI, with Es-2, in the assay with HeLa and in the assay on Hek293T was “inactive” in each case. In addition, the Potency entry with JEG-3 and with OV90 was “inactive” in each case.
For `C=C(CO)C(=O)O[C@H]1C/C(C)=C/CC/C(CO)=C/[C@H]2OC(=O)C(=C)[C@H]12`, the Potency result in the assay with C33A, with CAOV3, in the assay with CASKI, in the assay with Es-2, in the assay on HeLa and in the assay on Hek293T was “inactive” each time. The Potency entry in the assay on JEG-3 and in the assay on OV90 was “inactive” throughout.
As to `CC(=O)OC12C(O)C(C)C3(O)C4C=C(C)C(=O)C4CC(CO)=CC3C1C2(C)C` (stereo unspecified), the Potency result in the assay on C33A, in the assay on CAOV3, in the assay with CASKI, in the assay with Es-2, in the assay on HeLa and with Hek293T was “inactive” in each case. Also, the Potency entry with JEG-3 and with OV90 was “inactive” each time.
On to `CCc1[nH]c2ccc(OC)cc2c1CCN(C)C`, for which the Potency result with C33A, in the assay on CAOV3, with CASKI, in the assay with Es-2, in the assay with HeLa and with Hek293T was “inactive” throughout. The Potency result with JEG-3 and with OV90 was “inactive” in each case.
Turning to `C=C(C)[C@H]1O[C@H]2CC[C@@]3(C)[C@@](O)(CC[C@H]4[C@@H]5OC(C)(C)[C@H]6C[C@@H]7C(=C)Cc8c(Cl)cc9[nH]c(c5c9c8[C@@]76O)[C@@]43C)[C@]23O[C@@H]3[C@H]1O`, the Potency result in the assay on C33A, with CAOV3, in the assay on CASKI, in the assay on Es-2, in the assay with HeLa and in the assay on Hek293T was “inactive” throughout. Further, the Potency entry with JEG-3 and in the assay with OV90 was “inactive” in each case.
`COc1cc2c(cc1OC)[C@@]13CCN4CC5=CCO[C@H]6CC(=O)N2[C@H]1[C@H]6[C@H]5C[C@H]43`: the Potency result in the assay on C33A, in the assay with CAOV3, in the assay on CASKI, in the assay with Es-2, in the assay with HeLa and in the assay with Hek293T was “inactive” throughout. Besides, the Potency result in the assay with JEG-3 and in the assay on OV90 was “inactive” in each case.
On to `COC(=O)C1(C)CCC(=O)C2(C)c3c(O)cc(C(C)C)cc3C(O)C(OC(C)=O)C12` (stereo unspecified), for which the Potency result in the assay on C33A, in the assay on CAOV3, with CASKI, in the assay on Es-2, in the assay with HeLa and in the assay on Hek293T was “inactive” each time. Further, the Potency entry in the assay on JEG-3 and in the assay with OV90 was “inactive” each time.
For `CC1=C2C[C@H]3[C@@H](CC=C4C[C@@H](O)CC[C@@]43C)[C@@H]2CC[C@]12O[C@@H]1C[C@H](C)CN[C@H]1[C@H]2C`, the Potency entry in the assay with C33A, in the assay with CAOV3, in the assay with CASKI, with Es-2, in the assay on HeLa and in the assay on Hek293T was “inactive” in each case. Further, the Potency result in the assay on JEG-3 and in the assay with OV90 was “inactive” each time.
